In the library only some 3.5% were active in any assay of this set; here they are far more common.
Pf apPOL block = Pf-apPOL DNA polymerase inhibition. Recombinant Pf-apPOL, molecular beacon fluorescence, 1.5 h. inhibition, % at 10 µM. actives 0.25% (n = 210,000)
mHTT-CaM PPI inh = inhibitors of human mutant huntingtin-calmodulin interaction | inhibition, % at 15 µM | AID 1671202 | AlphaScreen His-mHTT/GST-CaM binding, luminescence | actives 3.6% (n = 190,000) | P42858;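 also: 0% = both proteins with DMSO and 100% = one protein alone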
Numbers without * were called inactive. Rule as the data show it: active = inhibition above about 50%; inactive = the rest.

Screening O=C(c1ccc(-c2cccnc2)nc1)N1CCN(c2ccccc2Cl)CC1 returned Pf apPOL block -0.9 and mHTT-CaM PPI inh 6.5.
Screening O=C(NC(Nc1ccc([N+](=O)[O-])cc1)C(Cl)(Cl)Cl)c1cccs1 (centres undefined) returned Pf apPOL block -0.5 and mHTT-CaM PPI inh 34.0.
`CC(=O)Nc1ccc(C(=O)Nc2ccccc2C)cc1` gave Pf apPOL block -8.4 and mHTT-CaM PPI inh 5.8.
CCS(=O)(=O)N1CCN(c2ccc([N+](=O)[O-])c(NC3CC3)c2)CC1 was read as Pf apPOL block -7.9 and mHTT-CaM PPI inh -0.5.
CCn1c(C2CCN(C(=O)c3ccc(Br)cc3)C2)nc2cccnc21 (centres undefined) was read as Pf apPOL block -11.3 and mHTT-CaM PPI inh -1.1.
CCNc1cc(N2CCCC(CCC(=O)NCc3ccc(F)cc3F)C2)ncn1 (centres undefined) was read as Pf apPOL block -3.9 and mHTT-CaM PPI inh 6.7.
`O=C(C1CCCO1)N1CCC(OCc2nc(C3CC3)no2)CC1` (centres undefined) gave Pf apPOL block -6.7 and mHTT-CaM PPI inh -1.9.
For Cc1c(Cl)cccc1S(=O)(=O)N1CCC(c2noc(-c3ccccc3)n2)CC1 the results were Pf apPOL block -1.8 and mHTT-CaM PPI inh -0.7.
For CC(=O)c1c(-c2ccccc2)c2cc(Cl)ccc2[nH]c1=O the results were Pf apPOL block -4.1 and mHTT-CaM PPI inh 31.9.
CC(=O)C1=C(C)NC(SCC(=O)c2cccc([N+](=O)[O-])c2)=C(C#N)C1c1cccc(C)c1 (centres undefined) was read as Pf apPOL block -11.3 and mHTT-CaM PPI inh 61.9*.
Nc1sc2c(c1-c1nn[nH]n1)CCCC2 was read as mHTT-CaM PPI inh 90.1*.
`CCn1c(C2CCN(Cc3ccc(Cl)cc3)C2)nc2cccnc21` (centres undefined) gave Pf apPOL block -11.9 and mHTT-CaM PPI inh 57.4*.
`Cc1nc(-c2cccnc2)nc2c1CCC(=O)N2Cc1ccccn1` gave Pf apPOL block -12.1 and mHTT-CaM PPI inh 1.5.
`Cc1nc2ccc(NC(=O)N3CCCC3)cc2nc1C` gave Pf apPOL block 1.0 and mHTT-CaM PPI inh -0.5.
Screening COc1cc(CN2CCN(Cc3cccc(OC)c3OC)CC2)c([N+](=O)[O-])cc1OC returned Pf apPOL block 0.5 and mHTT-CaM PPI inh 4.0.
Screening Cc1oc2cc3oc(=O)c4c(c3cc2c1C)CCC4 returned Pf apPOL block 58.3* and mHTT-CaM PPI inh -8.0.
`O=C(Nc1ccc(F)cc1)c1cn(-c2ccccc2)nc1-c1cccnc1` gave Pf apPOL block 12.4 and mHTT-CaM PPI inh 24.0.
Screening CNC(=O)N1CCCC(c2cccc(C(=O)N3CCN(c4ccccc4C)CC3)c2)C1 (centres undefined) returned Pf apPOL block -7.0 and mHTT-CaM PPI inh 38.6.
COCCn1cc2c3c(cccc31)CN(C(=O)c1ccc(C)cc1)CC2 was read as Pf apPOL block -6.6 and mHTT-CaM PPI inh 67.8*.
O=C1C2C3c4ccccc4C(c4ccccc43)C2C(=O)N1CCc1c[nH]c2ccccc12 (centres undefined) was read as Pf apPOL block -89.3 and mHTT-CaM PPI inh 100.3*.
Screening O=c1cncc(-c2ccc([N+](=O)[O-])cc2)n1-c1ccccc1 returned Pf apPOL block 3.5 and mHTT-CaM PPI inh 16.0.
CCOc1ccc(C2=C/C(=C/c3ccc(C)c(OC)c3)C(=O)O2)cc1 was read as Pf apPOL block 3.1 and mHTT-CaM PPI inh -14.0.
Screening CCOc1cc(-c2ccc(SC)cc2)cc(=O)c2c(C)oc(C)c12 returned Pf apPOL block 4.0 and mHTT-CaM PPI inh 70.0*.
For O=C(O)c1ccc(-n2c(/C=C/c3ccc([N+](=O)[O-])cc3)nc3ccccc3c2=O)cc1 the results were Pf apPOL block -4.7 and mHTT-CaM PPI inh -5.7.
Screening COCc1cc(CN2CCCCC2)c(O)c2ncccc12 returned Pf apPOL block 1.6 and mHTT-CaM PPI inh 100.1*.
Cc1cc(=O)oc(C)c1C(=O)NCc1cccs1 was read as Pf apPOL block -10.8 and mHTT-CaM PPI inh 14.0.
O=C1S/C(=C\c2ccc(O)cc2)C(=O)N1c1ccc(O)cc1 was read as Pf apPOL block -4.3 and mHTT-CaM PPI inh 55.0*.
`Cc1ccnc(N2CCC(C(=O)N3CCN(C(=O)c4ccco4)CC3)CC2)n1` gave Pf apPOL block 4.1 and mHTT-CaM PPI inh -3.5.
For NS(=O)(=O)c1ccc(NC(NC(=O)c2cccc([N+](=O)[O-])c2)C(Cl)(Cl)Cl)cc1 (centres undefined) the results were Pf apPOL block -4.4 and mHTT-CaM PPI inh 29.0.
`CC(C)Sc1ccc(Cc2nnc(NC(=O)Cc3ccc(F)cc3)o2)cc1` gave Pf apPOL block -21.0 and mHTT-CaM PPI inh -17.7.
Screening Cc1cccn2cc(C(=O)NCc3cc(F)cc(F)c3)nc12 returned Pf apPOL block 0.6 and mHTT-CaM PPI inh -5.3.
Cc1ccc2ncn(C3CCN(C(=O)C(C)Oc4ccccc4)CC3)c2c1 (centres undefined) was read as Pf apPOL block -3.7 and mHTT-CaM PPI inh 8.9.
COc1cccc(-c2nc(=S)c3c([nH]2)Oc2c(cccc2OC)C3)c1O was read as Pf apPOL block 43.2 and mHTT-CaM PPI inh 52.9*.
`O=C(/C=C/c1ccc2c(c1)OCO2)Nc1c2c(nn1-c1ccc(Cl)cc1)CSC2` gave Pf apPOL block -5.8 and mHTT-CaM PPI inh 25.0.
`O=C1CCCC2=C1C(c1cc([N+](=O)[O-])ccc1O)C1=C(CCCC1=O)N2` gave Pf apPOL block -7.7 and mHTT-CaM PPI inh -1.0.
`COCCN1COc2ccc3c(=O)c(-c4ccccc4OC)c(C)oc3c2C1` gave Pf apPOL block 2.2 and mHTT-CaM PPI inh -6.6.
O=C(NCc1ccccn1)c1ccc2c(c1)OCO2 was read as Pf apPOL block -0.6 and mHTT-CaM PPI inh 100.2*.
`CCC(=O)N1CCc2c(c(COCc3ccc(C)cc3)nn2C)C1` gave Pf apPOL block -2.3 and mHTT-CaM PPI inh 13.9.
`CN1CCN(C(=O)c2cc3nc4c(c(C(F)(F)F)n3n2)CCc2ccccc2-4)CC1` gave Pf apPOL block -4.1 and mHTT-CaM PPI inh -5.0.
For Cc1cccc(NC(=O)Cn2ccc3ccn(C)c3c2=O)c1C the results were Pf apPOL block 0.0 and mHTT-CaM PPI inh -2.7.
Screening COc1cc2c(cc1OC)C(COc1ccccc1OC)N(C(C)=O)CC2 (centres undefined) returned Pf apPOL block -0.3 and mHTT-CaM PPI inh -6.7.
Screening CN(C)/C(=C1/c2cc([N+](=O)[O-])ccc2-c2c1cc([N+](=O)[O-])cc2[N+](=O)[O-])N1CCOCC1 returned Pf apPOL block -12.1 and mHTT-CaM PPI inh 57.0*.
Screening COCOCCn1cc(CN2CCS(=O)(=O)N(Cc3ccc(-c4ccccc4)cc3)C(C(C)C)C2=O)nn1 (centres undefined) returned Pf apPOL block -21.8 and mHTT-CaM PPI inh 54.5*.
For CC(C)(C)N=C1Nc2ccccc2NC12CCCN(C(=O)COc1ccc(F)c(F)c1)C2 (centres undefined) the results were Pf apPOL block 7.6 and mHTT-CaM PPI inh 100.0*.
For CC12CCC3c4ccc(O)cc4CCC3C1CC(=Cc1ccccc1)C2O (centres undefined) the results were Pf apPOL block -10.9 and mHTT-CaM PPI inh 97.2*.
`Cc1cc(C)nc(N=C(NC(=O)Nc2ccc(F)cc2)Nc2ccccc2)n1` gave Pf apPOL block -1.4 and mHTT-CaM PPI inh 1.0.
For CN(CCNC(=O)c1ccnc(N2CCNC(c3ccccc3)C2)c1)C1CCCCC1 (centres undefined) the results were Pf apPOL block -6.0 and mHTT-CaM PPI inh 5.2.
For O=C(COc1ccc(F)cc1)N1CCC(CCOc2ccncc2)CC1 the results were Pf apPOL block 0.1 and mHTT-CaM PPI inh 5.8.
For O=[N+]([O-])c1ccc(S(=O)(=O)N2CCN(c3ncccn3)CC2)cc1 the results were Pf apPOL block 99.0* and mHTT-CaM PPI inh -3.1.
`O=C(Nc1ccccc1Cl)c1cnc(-c2ccccc2)nc1-c1ccncc1` gave Pf apPOL block -3.3 and mHTT-CaM PPI inh -2.4.
`Fc1ccc(C2Nc3ccccc3C3C=CCC32)cc1` (centres undefined) gave Pf apPOL block 15.9 and mHTT-CaM PPI inh 87.0*.
